Assay results reported in PubChem BioAssay AID1962 (The Scripps Research Institute Molecular Screening Center, 2009).
Out of some 300,000 compounds screened, about 2,500 (0.83%) were called active. The entries come from a sample that favours actives as a whole. Values without a mark were called inactive.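 How the source made its calls: active means inhibition above the mean of all tested compounds plus 3 SD, set per screening campaign (cut at about 24% in these data); inactive means the rest.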

test system: tRNA 2'-phosphotransferase TPT1 (Candida albicans SC5314); assay: tRNA 2'-phosphotransferase blockers, C. albicans – biochemical, fluorescence polarization, primary screen (AID 1962); details: recombinant caTPT1, FP RNA substrate dephosphorylation; at 5 µM; stronger effect = higher value;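 further: plate controls were DMSO alone for no effect and ferristatin control at 100 nM for full effect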

SMILES | inhibition
O=C(N/N=C/c1sc(N2CCCCC2)nc1-c1cccs1)c1cccnc1 | 61.1% (active)
Cc1cc(/C=C2\SC(=O)N(C)C2=O)c(C)n1-c1cccc(C(=O)O)c1 | -0.06%
CC1CCN(C(=O)c2ccc3c(c2)NC(=O)CN3)CC1 | 147% (active)
CCOc1ccc(/C=C2\SC(=S)N(NC(=O)c3ccncc3)C2=O)cc1OC | 33.7% (active)
COc1cccc(/C=C(/CC(=O)Nc2ccc(N3CCOCC3)cc2)c2nc3ccccc3s2)c1 | 9.31%
Nn1c(SCC(=O)Nc2nccs2)nncc1=O | 0.93%
COc1ccc(Cn2c(=O)cc(C)[nH]c2=S)cc1 | -2.44%
CC(=O)c1sc(N/N=C/c2ccc(C(C)C)cc2)nc1C | 23%
CC(=O)Nc1cccc(Oc2cc(C#N)c(C#N)cc2N2CCOCC2)c1 | -0.51%
O=C(c1cc(-c2ccc(Cl)cc2)on1)N1CCN(c2ccccc2)CC1 | -0.95%
Cc1ccc2nc(-c3ccncc3)cc(C(=O)Nc3ccncc3)c2c1 | -2.29%
COCCCn1c(SCc2cccc(OC)c2)nc2cc(OC)c(OC)cc2c1=N | -1.89%
CCc1nn(CCCC(=O)NC(C)c2ccccc2)c(=O)c2cc3occc3n12 (configuration not stated) | -2.3%
COc1ccc(C2=NOC3(CC(=O)N(c4ccc(Cl)cc4)C3=O)C2)c(OC)c1 (configuration not stated) | -4.26%
CC(C)CCN1NC2(CCC(C)CC2)NC1=S (configuration not stated) | 2.43%
O=C1OC(/C=C/c2ccccc2)=NC/1=C/c1ccco1 | 1.61%
N#CC1=C(N)Oc2c(sc3ccccc23)C1c1ccco1 (configuration not stated) | 100% (active)
COc1ccc2c(c1)[C@H]1[C@H](CO2)[C@H](c2ccccc2)[C@]2(C)C(=O)Nc3cc(F)c(F)cc3C(=O)N12 | -1.54%
COc1ccc(OC)c2[nH]c(=O)c(CCNC(=O)C(C)(C)C)cc12 | 1.81%
O=C(CN1C(=O)c2ccccc2C1=O)NCc1ccc(C(=O)O)cc1 | 36.6% (active)
Cc1sc2nc(COC(=O)C(NC(=O)c3ccc(Cl)cc3Cl)C(C)C)[nH]c(=O)c2c1C (configuration not stated) | 33.1% (active)
COC(=O)C1(S(=O)(=O)C2(C(=O)OC)CCCC2)CCCC1 | -0.48%
CCN(CC)C(=O)C(=O)Nc1cccc(Br)c1 | -2.63%

SMILES | inhibition
NC1=C([N+](=O)[O-])C(c2ccccc2)C2=C(CCCC2=O)O1 (configuration not stated) | 2.19%
Cn1c2ccccc2c2cc(/C=C(\NC(=O)c3ccccc3)C(=O)NCC(=O)O)ccc21 | 86.7% (active)
C/[N+]([O-])=C\c1ccc([N+](=O)[O-])o1 | -5.74%
O=C1NN(c2ccccc2)C(=O)/C1=C/c1ccc(-c2cccc(C(=O)O)c2)o1 | -6.86%
Cc1ccc(S(=O)(=O)N2CCN=C2SCc2c(F)cccc2Cl)cc1 | -3.87%
Cc1ccn2c(c1)nc(=O)c1cc(S(=O)(=O)N3CCC(C)CC3)ccc12 | 0.45%
Cc1ccc(Oc2nc3ccccc3n3c(C)nnc23)cc1 | -2.63%
COc1ccccc1C(=O)NCCC(=O)NCC(c1ccco1)N1CCCCC1 (configuration not stated) | 1.82%
O=C(c1cc(C(=O)N2CCN(c3ccc(F)cc3)CC2)cc([N+](=O)[O-])c1)N1CCN(c2ccc(F)cc2)CC1 | -4.38%
N#C/C(=C/c1ccc(N2CCCCC2)o1)C(=O)NCCc1c[nH]c2ccccc12 | 178% (active)
CCOC(=O)C1=C(C)Nc2sc(C(=O)c3ccc(Br)cc3)c(N)c2C1c1ccc(C(=O)OC)cc1 (configuration not stated) | 54.7% (active)
CCOc1ccc2nc(/N=C/c3nc(-c4ccccc4)oc3O)sc2c1 | 46.7% (active)
Cc1ccc(Nc2nc(Cl)c(C=O)s2)cc1 | 54.2% (active)
Cc1cnc(C(=O)N2CCCC(C(=O)c3ccc(C(F)(F)F)cc3)C2)cn1 (configuration not stated) | -2.98%
C[n+]1ccc(/C=C/c2c[nH]c3ccccc23)cc1 | 56% (active)
COc1ccc(C(C(=O)NC2CCCCC2)N(C(=O)Cc2c[nH]c3ccccc23)c2ccccc2)cc1OC (configuration not stated) | 4.78%
CC(C(=O)N1CCN(c2ccccc2F)CC1)c1ccc([N+](=O)[O-])cc1 (configuration not stated) | 0.08%
O=C(NNc1c2ccccc2nc2ccccc12)c1cc2ccccc2cc1O | 25.8% (active)
CC1=CC2=NC(=O)/C(=C/c3coc4ccccc4c3=O)C(=N)N2O1 | 34.6% (active)
COC(=O)c1[nH]c2cccc(C)c2c1NC(=O)CN1CCCc2ccccc21 | 29% (active)
CCn1cc(C(=O)NC2CCCCCC2)c(=O)c2cc(S(=O)(=O)N3CCCCC3)ccc21 | -2.73%
CCOC(=O)N1CCN(C(=O)CSc2nc(=O)n3cccc(C)c3n2)CC1 | -1.52%
CCN1CCN(C(=O)N[C@@H](C(=O)N[C@@H]2C(=O)N3C(C(=O)O)=C(CSc4nnnn4C)CS[C@H]23)c2ccc(O)cc2)C(=O)C1=O | -2.09%

SMILES | inhibition
N#CC1=C(N)Oc2c(ccc3cccnc23)C1c1ccncc1 (configuration not stated) | 0.31%
CCC(C)CCN1CCN=C1N(C)C (configuration not stated) | 0.6%
O=C(O)c1ccc(N/N=C/c2ccc3ncccc3c2)cc1 | -4.36%
CC(C)(C)NC(=O)COC(=O)c1cc(Cl)ccc1[N+](=O)[O-] | -0.54%
CC1CCC(CN2CCN=C2N(C)C)CC1 (configuration not stated) | -1.25%
O=C(O)c1ccc2c(c1)C(=O)N(c1ccc(/C=C/C(=O)c3ccccc3)cc1)C2=O | 17.6%
O=C(N/N=C/c1cccnc1)c1cc2ccccc2cc1O | -1.97%
Cc1ccccc1OCCOc1ccc([N+](=O)[O-])cc1/C=N/n1cnnc1 | 2.12%
O=C1Nc2ccccc2/C1=C/c1ccnc2ccccc12 | -1.13%
CCn1c(CC(=O)Nc2ccc(C)cc2)nnc1SCC(=O)Nc1nc(C)cs1 | 2.53%
Cc1ccc2c(c1)C(c1ccccc1)N(C(=O)c1ccc(S(=O)(=O)N3CCOCC3)cc1)CC(=O)N2 (configuration not stated) | 1.61%
O=C(CNC(=O)C1COc2ccccc2O1)N/N=C/c1cc(Br)c(O)c(Br)c1 (configuration not stated) | 2.18%
CS(=O)(=O)N(CC(=O)N/N=C/c1ccccn1)c1ccc(Oc2ccccc2)cc1 | -0.87%
COc1ccc(Cn2c(C)c(C)c(C#N)c2NC(=O)Nc2ccc(F)cc2)cc1 | 0.17%
Cc1ccc(CSCC(=O)N(C)CC(=O)Nc2cccc(F)c2)cc1 | 1.31%
COc1ccccc1-c1sc2ccccc2c1-c1ccc(C(C)=O)cc1 | -1.61%
Cc1ccc(CNC(=O)c2cc(-c3ccccc3C)n(CC3CC(c4cccc([N+](=O)[O-])c4)=NO3)n2)cc1 (configuration not stated) | -1.39%
Cc1ccc2[nH]c(=O)c(CN3CCCCC3)c(-c3ccccc3)c2c1 | 31.4% (active)
Cc1nc(-c2ccc(Cl)cc2)sc1C1(C)CC(c2ccccc2F)=NO1 (configuration not stated) | 1.26%
COc1ccc(/C=C2\SC(=S)N(CCC(=O)Nc3cccc(C(=O)O)c3)C2=O)cc1OC | 1.59%
COCCNC(=O)/C(C#N)=C/c1nc(N(C)C)n(-c2ccc(F)cc2)c1Cl | 1.88%
Cc1cccc(NC(=O)c2cccc(S(=O)(=O)N3CCCC3)c2)n1 | -1.41%
COc1ccc(C(=O)N/N=c2\oc3ccccc3cc2C(N)=O)cc1 | 4.71%

SMILES | inhibition
Cc1cc(C)nc(N/N=C/c2ccc([N+](=O)[O-])o2)n1 | -2.07%
O=C(CSc1nnc(Nc2ccccc2)s1)Nc1cccnc1Cl | -0.7%
O=C(CC1CCCCC1)NCc1ccccc1 | -1.14%
Cc1c(CC(=O)NCCCCCC(=O)O)c(=O)oc2cc3occ(-c4ccccc4)c3cc12 | -0.72%
CC(C(=O)Nc1ccc(F)c(F)c1F)N1CCCCCC1 (configuration not stated) | -0.32%
NNC(=O)c1oc2nc(-c3ccccc3)cc(-c3ccco3)c2c1N | 79.6% (active)
OCC[C@H]1C[C@H](O)[C@@H](O)[C@]2(CCc3ccccc3O2)O1 | -0.81%
O=C(CSc1nc2ccc([N+](=O)[O-])cc2[nH]1)c1ccc(Cl)cc1 | -2.05%
O=[N+]([O-])c1ccc(N=Cc2c(O)ccc3ccccc23)cc1 | 3.33%
CCCC(=O)Nc1ncnc2c1ncn2[C@@H]1O[C@@H]2OP(=O)(O)OC[C@H]2[C@H]1OC(=O)CCC | -4.36%
COc1ccc(-c2nn(-c3ccccc3)cc2/C=C2/SC(=S)N(CCCC(=O)O)C2=O)c(C)c1 | 1.54%
O=C(c1cccc(Br)c1)N1CCN(C2=NS(=O)(=O)c3ccccc32)CC1 | 0.45%
Cc1c(C(=O)OC(C)C)sc(NC(=O)c2cccnc2)c1C#N | 31.6% (active)
COc1ccccc1CC(=O)NCCc1c[nH]c2ccccc12 | -1.76%
N#C/C(=C\c1ccc(-c2cccc([N+](=O)[O-])c2)o1)C(=O)NCCN1CCOCC1 | 0.6%
NS(=O)(=O)c1ccc(NC(=S)NNC(=O)c2cccs2)cc1 | -0.11%
Oc1ccc(N=Cc2sc3ccccc3c2Cl)cc1 | -0.62%
N#C/C(=C\c1ccc(N2CCOCC2)o1)C(=O)N1CCOCC1 | 153% (active)
CCOc1cc(-c2cc(-c3ccc(NC(C)=O)cc3)nc(N)c2C#N)ccc1O | 2.32%
Cc1ccc(N2CCN(c3ccc([N+](=O)[O-])cn3)CC2)c(C)c1 | -2.01%
NS(=O)(=O)c1ccc(-c2ccc(/C=C3\SC(=O)NC3=O)o2)cc1 | 0.01%
Cc1cccc(N2CCN(C(=O)COCc3cc(-c4ccc5c(c4)OCO5)on3)CC2)c1C | -0.74%
COc1ccc(CCOC(=O)CNC(=O)c2ccc(Cl)cc2Cl)cc1 | -0.14%
